From PubChem BioAssay (EPA / NIEHS)
The source made the active and inactive calls. How the source made its calls: active means hit-call score of the fitted dose curve at least 0.9, where 1 is the maximum; inactive means score below 0.9.

What follows are molecules tested on Thrombomodulin, THBD (gene 7056) (assay: BSK_CASM3C_Thrombomodulin: BioMAP Diversity Plus: CASM3C Assay for Thrombomodulin Biomarker Activity (AID 2283051;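 further: thrombomodulin protein level measured by ELISA 24 h after dosing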)). Conditions: primary human coronary artery smooth muscle cells; actives raise or lower the signal.

Question: How did the AC50 turn out when Cc1ccc(-c2cc(C(F)(F)F)nn2-c2ccc(S(N)(=O)=O)cc2)cc1 was run?
Answer: 4.85 µM (active)

Question: O=C1O[C@H]([C@H](O)CO)C(O)=C1O was tested. Which outcome did it give?
Answer: inactive

Question: CCCCc1nc2cccnc2n1Cc1ccc(-c2ccccc2-c2nnn[nH]2)cc1 was tested. Which outcome did it give?
Answer: inactive

Question: With CCCC(=O)O as the molecule, how does the outcome read?
Answer: inactive

Question: Which outcome does the source give for CCCCOC(=O)CCCCC(=O)OCCCC here?
Answer: inactive

Question: Which outcome does the source give for CC(C)NCC(O)c1ccc(O)c(O)c1 (stereo not given) here?
Answer: inactive

Question: Which outcome does the source give for Cn1cnc2c1c(=O)[nH]c(=O)n2C here?
Answer: inactive

Question: O=C(Oc1ccccc1)c1cccc(C(=O)Oc2ccccc2)c1 was tested. Which outcome did it give?
Answer: inactive

Question: O=C(O)c1[nH]n(-c2ccc(S(=O)(=O)O)cc2)c(=O)c1N=Nc1ccc(S(=O)(=O)O)cc1 was tested. Which outcome did it give?
Answer: inactive

Question: With CCCCC(CC)CO (stereo not given) as the molecule, how does the outcome read?
Answer: inactive

Question: CCc1cc(C2=C(C(=O)O)N(c3ccccc3C(F)(F)F)S(=O)(=O)c3ccccc32)cc2c1OCO2 was tested. Which outcome did it give?
Answer: inactive

Question: Which outcome does the source give for O=C(N[C@@H](c1ccccc1)[C@@H]1CCCCN1)c1cccc(C(F)(F)F)c1Cl here?
Answer: inactive

Question: How did the outcome turn out when CCC(C)N(C)C(=O)c1cc2ccccc2c(-c2ccccc2Cl)n1 (stereo not given) was run?
Answer: inactive

Question: With CCCCCCCCCCCCCCOS(=O)(=O)O as the molecule, how does the outcome read?
Answer: inactive

Question: For CCCCCCCC(=O)OC, which outcome is on record?
Answer: inactive

Question: CC(C)c1cccc(C(C)C)c1NC(=O)NS(=O)(=O)c1cc(C(C)(C)O)co1 was tested. Which outcome did it give?
Answer: inactive

Question: How did the outcome turn out when CCN(CC)CCOc1ccc(C(=C(Cl)c2ccccc2)c2ccccc2)cc1 was run?
Answer: inactive

Question: For c1ccc2occc2c1, which outcome is on record?
Answer: inactive

Question: CCCCCCC(C=O)=Cc1ccccc1 was tested. Which outcome did it give?
Answer: inactive

Question: For COC(=O)CCC(=O)OC, which outcome is on record?
Answer: inactive

Question: For COC(=O)CCCC(=O)OC, which outcome is on record?
Answer: inactive

Question: Which outcome does the source give for CN(C)C(=O)NC1(c2ccccc2)CCN(CC[C@@]2(c3ccc(F)c(F)c3)CN(C(=O)c3ccccc3)CCO2)CC1 here?
Answer: inactive

Question: How did the outcome turn out when CC(=O)S[C@H](C(=O)N[C@H]1Cc2ccccc2[C@H]2CCC[C@@H](C(=O)O)N2C1=O)C(C)C was run?
Answer: inactive

Question: How did the outcome turn out when CC(=O)OC1CC(C)OC(C)O1 (stereo not given) was run?
Answer: inactive

Question: For O=C1CCCCC1, which AC50 is on record?
Answer: 0.194 µM (active)

Question: Nc1nc(Cl)nc2c1ncn2[C@H]1C[C@H](O)[C@@H](CO)O1 was tested. Which outcome did it give?
Answer: inactive

Question: How did the AC50 turn out when Cc1c(C)c2c(c(C)c1O)CCC(C)(COc1ccc(CC3SC(=O)NC3=O)cc1)O2 (stereo not given) was run?
Answer: 5.08 µM (active)

Question: How did the AC50 turn out when CCCCC(CC)COP(=O)(OCC(CC)CCCC)OCC(CC)CCCC (stereo not given) was run?
Answer: 7.89 µM (active)

Question: How did the outcome turn out when O=C(O)c1cccnc1 was run?
Answer: inactive

Question: How did the outcome turn out when O=C(O)CC(O)(CC(=O)O)C(=O)O was run?
Answer: inactive

The molecules below were run on Tissue Factor, F3 (gene 2152) (assay: BSK_CASM3C_TissueFactor: BioMAP Diversity Plus: CASM3C Assay for Tissue Factor Biomarker Activity (AID 2283052;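 further: cell surface tissue factor protein level read by ELISA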)). Conditions: primary human coronary artery smooth muscle cells; actives raise or lower the signal.

Question: How did the AC50 turn out when Cc1ccc(-c2cc(C(F)(F)F)nn2-c2ccc(S(N)(=O)=O)cc2)cc1 was run?
Answer: 36.7 µM (active)

Question: O=C1O[C@H]([C@H](O)CO)C(O)=C1O was tested. Which outcome did it give?
Answer: inactive

Question: With CCCCc1nc2cccnc2n1Cc1ccc(-c2ccccc2-c2nnn[nH]2)cc1 as the molecule, how does the outcome read?
Answer: inactive

Question: For CCCC(=O)O, which outcome is on record?
Answer: inactive

Question: CCCCOC(=O)CCCCC(=O)OCCCC was tested. Which outcome did it give?
Answer: inactive

Question: CC(C)NCC(O)c1ccc(O)c(O)c1 (stereo not given) was tested. Which outcome did it give?
Answer: inactive

Question: For Cn1cnc2c1c(=O)[nH]c(=O)n2C, which outcome is on record?
Answer: inactive

Question: Which outcome does the source give for O=C(Oc1ccccc1)c1cccc(C(=O)Oc2ccccc2)c1 here?
Answer: inactive

Question: For O=C(O)c1[nH]n(-c2ccc(S(=O)(=O)O)cc2)c(=O)c1N=Nc1ccc(S(=O)(=O)O)cc1, which outcome is on record?
Answer: inactive

Question: With CCCCC(CC)CO (stereo not given) as the molecule, how does the outcome read?
Answer: inactive

Question: Which outcome does the source give for CCc1cc(C2=C(C(=O)O)N(c3ccccc3C(F)(F)F)S(=O)(=O)c3ccccc32)cc2c1OCO2 here?
Answer: inactive

Question: How did the outcome turn out when O=C(N[C@@H](c1ccccc1)[C@@H]1CCCCN1)c1cccc(C(F)(F)F)c1Cl was run?
Answer: inactive

Question: How did the outcome turn out when CCC(C)N(C)C(=O)c1cc2ccccc2c(-c2ccccc2Cl)n1 (stereo not given) was run?
Answer: inactive

Question: CCCCCCCCCCCCCCOS(=O)(=O)O was tested. Which outcome did it give?
Answer: inactive

Question: How did the outcome turn out when CCCCCCCC(=O)OC was run?
Answer: inactive

Question: With CC(C)c1cccc(C(C)C)c1NC(=O)NS(=O)(=O)c1cc(C(C)(C)O)co1 as the molecule, how does the outcome read?
Answer: inactive

Question: How did the AC50 turn out when CCN(CC)CCOc1ccc(C(=C(Cl)c2ccccc2)c2ccccc2)cc1 was run?
Answer: 31.8 µM (active)

Question: With c1ccc2occc2c1 as the molecule, how does the outcome read?
Answer: inactive

Question: CCCCCCC(C=O)=Cc1ccccc1 was tested. Which outcome did it give?
Answer: inactive

Question: With COC(=O)CCC(=O)OC as the molecule, how does the outcome read?
Answer: inactive

Question: For COC(=O)CCCC(=O)OC, which outcome is on record?
Answer: inactive

Question: With CN(C)C(=O)NC1(c2ccccc2)CCN(CC[C@@]2(c3ccc(F)c(F)c3)CN(C(=O)c3ccccc3)CCO2)CC1 as the molecule, how does the outcome read?
Answer: inactive

Question: For CC(=O)S[C@H](C(=O)N[C@H]1Cc2ccccc2[C@H]2CCC[C@@H](C(=O)O)N2C1=O)C(C)C, which outcome is on record?
Answer: inactive

Question: For CC(=O)OC1CC(C)OC(C)O1 (stereo not given), which outcome is on record?
Answer: inactive

Question: How did the outcome turn out when O=C1CCCCC1 was run?
Answer: inactive

Question: For Nc1nc(Cl)nc2c1ncn2[C@H]1C[C@H](O)[C@@H](CO)O1, which outcome is on record?
Answer: inactive

Question: With Cc1c(C)c2c(c(C)c1O)CCC(C)(COc1ccc(CC3SC(=O)NC3=O)cc1)O2 (stereo not given) as the molecule, how does the outcome read?
Answer: inactive

Question: How did the outcome turn out when CCCCC(CC)COP(=O)(OCC(CC)CCCC)OCC(CC)CCCC (stereo not given) was run?
Answer: inactive

Question: For O=C(O)c1cccnc1, which outcome is on record?
Answer: inactive

Question: O=C(O)CC(O)(CC(=O)O)C(=O)O was tested. Which outcome did it give?
Answer: inactive

Each molecule was assayed on Interferon-gamma inducible Protein 10 (IP10), CXCL10 (gene 3627) (assay: BSK_hDFCGF_IP10: BioMAP Diversity Plus: hDFCGF Assay for Interferon-gamma inducible Protein 10 (IP10) Biomarker Activity (AID 2283053)). Conditions: primary human foreskin fibroblasts; actives raise or lower the signal.
Outline: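 Primary foreskin fibroblasts, human; 24 h compound exposure; IP-10 by ELISA; bidirectional fit vs DMSO.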

Question: How did the outcome turn out when Cc1ccc(-c2cc(C(F)(F)F)nn2-c2ccc(S(N)(=O)=O)cc2)cc1 was run?
Answer: inactive

Question: For O=C1O[C@H]([C@H](O)CO)C(O)=C1O, which outcome is on record?
Answer: inactive

Question: Which AC50 does the source give for CCCCc1nc2cccnc2n1Cc1ccc(-c2ccccc2-c2nnn[nH]2)cc1 here?
Answer: 32 µM (active)

Question: Which outcome does the source give for CCCC(=O)O here?
Answer: inactive

Question: For CCCCOC(=O)CCCCC(=O)OCCCC, which outcome is on record?
Answer: inactive

Question: How did the outcome turn out when CC(C)NCC(O)c1ccc(O)c(O)c1 (stereo not given) was run?
Answer: inactive

Question: How did the outcome turn out when Cn1cnc2c1c(=O)[nH]c(=O)n2C was run?
Answer: inactive

Question: For O=C(Oc1ccccc1)c1cccc(C(=O)Oc2ccccc2)c1, which outcome is on record?
Answer: inactive

Question: Which outcome does the source give for O=C(O)c1[nH]n(-c2ccc(S(=O)(=O)O)cc2)c(=O)c1N=Nc1ccc(S(=O)(=O)O)cc1 here?
Answer: inactive

Question: Which outcome does the source give for CCCCC(CC)CO (stereo not given) here?
Answer: inactive

Question: How did the outcome turn out when CCc1cc(C2=C(C(=O)O)N(c3ccccc3C(F)(F)F)S(=O)(=O)c3ccccc32)cc2c1OCO2 was run?
Answer: inactive

Question: With O=C(N[C@@H](c1ccccc1)[C@@H]1CCCCN1)c1cccc(C(F)(F)F)c1Cl as the molecule, how does the AC50 read?
Answer: 10.5 µM (active)

Question: CCC(C)N(C)C(=O)c1cc2ccccc2c(-c2ccccc2Cl)n1 (stereo not given) was tested. Which outcome did it give?
Answer: inactive

Question: With CCCCCCCCCCCCCCOS(=O)(=O)O as the molecule, how does the AC50 read?
Answer: 8.52 µM (active)

Question: How did the outcome turn out when CCCCCCCC(=O)OC was run?
Answer: inactive

Question: For CC(C)c1cccc(C(C)C)c1NC(=O)NS(=O)(=O)c1cc(C(C)(C)O)co1, which outcome is on record?
Answer: inactive

Question: Which AC50 does the source give for CCN(CC)CCOc1ccc(C(=C(Cl)c2ccccc2)c2ccccc2)cc1 here?
Answer: 14.4 µM (active)

Question: c1ccc2occc2c1 was tested. Which outcome did it give?
Answer: inactive

Question: How did the AC50 turn out when CCCCCCC(C=O)=Cc1ccccc1 was run?
Answer: 32.6 µM (active)

Question: With COC(=O)CCC(=O)OC as the molecule, how does the outcome read?
Answer: inactive

Question: How did the outcome turn out when COC(=O)CCCC(=O)OC was run?
Answer: inactive

Question: For CN(C)C(=O)NC1(c2ccccc2)CCN(CC[C@@]2(c3ccc(F)c(F)c3)CN(C(=O)c3ccccc3)CCO2)CC1, which outcome is on record?
Answer: inactive

Question: CC(=O)S[C@H](C(=O)N[C@H]1Cc2ccccc2[C@H]2CCC[C@@H](C(=O)O)N2C1=O)C(C)C was tested. Which outcome did it give?
Answer: inactive

Question: For CC(=O)OC1CC(C)OC(C)O1 (stereo not given), which outcome is on record?
Answer: inactive

Question: How did the outcome turn out when O=C1CCCCC1 was run?
Answer: inactive

Question: Nc1nc(Cl)nc2c1ncn2[C@H]1C[C@H](O)[C@@H](CO)O1 was tested. Which outcome did it give?
Answer: inactive

Question: For Cc1c(C)c2c(c(C)c1O)CCC(C)(COc1ccc(CC3SC(=O)NC3=O)cc1)O2 (stereo not given), which AC50 is on record?
Answer: 9.98 µM (active)

Question: For CCCCC(CC)COP(=O)(OCC(CC)CCCC)OCC(CC)CCCC (stereo not given), which outcome is on record?
Answer: inactive

Question: Which outcome does the source give for O=C(O)c1cccnc1 here?
Answer: inactive

Question: With O=C(O)CC(O)(CC(=O)O)C(=O)O as the molecule, how does the outcome read?
Answer: inactive
